Test results as given in PubChem BioAssay (Tox21).
Values without a mark were called inactive. Calls of active or inactive are those of the source. Calls come from the whole dose curve; as a rule, active = well fitted inhibition curve with a large enough effect in the repeat runs (not every such curve was filed as active); inconclusive = weak or mixed curves; inactive = flat fitted curve, though single readings scatter.

molecular target: Thyrotropin-releasing hormone receptor (Homo sapiens) (UniProt P34981); assay: qHTS assay to identify small molecule antagonists of the thyrotropin-releasing hormone receptor (TRHR) signaling pathway (AID 1346877); conditions: TRHR-HEK293, TRH-induced calcium fluorescence, antagonist mode; series mostly up to 51.3 µM; activity, negative = inhibition: at the top concentration
Sequence (P34981 whole entry, looked up): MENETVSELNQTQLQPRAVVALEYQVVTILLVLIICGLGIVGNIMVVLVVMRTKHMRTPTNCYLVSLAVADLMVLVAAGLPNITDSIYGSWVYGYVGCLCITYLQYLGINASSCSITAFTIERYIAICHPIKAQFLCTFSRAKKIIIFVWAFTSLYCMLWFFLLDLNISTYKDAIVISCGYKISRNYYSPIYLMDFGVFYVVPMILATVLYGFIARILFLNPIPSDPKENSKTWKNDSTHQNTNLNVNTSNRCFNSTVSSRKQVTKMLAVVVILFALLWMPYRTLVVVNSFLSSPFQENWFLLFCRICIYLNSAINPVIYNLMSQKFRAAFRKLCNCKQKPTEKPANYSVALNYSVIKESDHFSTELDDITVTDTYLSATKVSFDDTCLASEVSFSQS
Excerpt: National Center for Advancing Translational Sciences [NCATS]
NIH Chemical Genomics Center [NCGC]
U.S. Environmental Protection Agency [EPA]
National Institutes of Environmental Health Sciences [NIEHS]
National Toxicology Program [NTP]
U.S. Food and Drug Administration [FDA]
Thyrotropin-releasing hormone (TRH) receptor (TRHR) is a G-protein-coupled receptor which binds the tripeptide thyrotropin releasing hormone. TRHR is found in the brain and, when bound by TRH, acts (through phospholipase C) to increase intracellular inositol trisphosphate. It plays a crucial role in the anterior pituitary where it controls the synthesis and secretion of thyroid stimulating hormone and prolactin. The TRHR-Hek293 assay is a cell-based assay, and it has the potential to screen G protein-coupled receptors. A compound/drug can either activate (agonist) or suppress (antagonist) GPCRs that can be monitored by levels of intracellular calcium. In this assay, the Tox21 10K compound library was screened to identify potential TRHR antagonists.
Tox21 Assay Protocol Summary:
The TRHR-Hek293 cells were dispensed at 1500cells/4uL/well in 1536-well black-clear bottom plates using a Multidrop dispenser. After the assay plates were incubated at a 37 C/5% CO2 incubator for 18 hours, 4 uL of Dye-Loading Solution was added to each well. The plates were incubated at 37 C for 2 hours. For agonist mode, 23 nL of compounds dissolved in DMSO, positive controls or DMSO only was transferred to the assay plate by a pin tool. The fluorescence intensity in the plates was measured using FDSS 7000EX kinetic plate reader for 3 min at 1 sec intervals. For antagonist mode, 23 nL of compounds dissolved in DMSO, positive controls or DMSO only was transferred to the assay plate by a pin tool. After 5 min incubation at room temperature, 1 uL of TRH was added on the top of the cell/compound mixtures to achieve a final agonist concentration of 1 nM. The fluorescence intensity in the plates was measured using FDSS 7000EX kinetic plate reader for 3 min at 1 sec intervals. Each test compound was measured at 15 concentrations and in triplicates.
% is set by controls: 0 for no effect and ±100 for the full control effect.

SMILES | activity, negative = inhibition | outcome
COC(=O)CCSCCC(=O)OC | -4.44% | –
CCO/C([O-])=N/c1c[n+](N2CCOCC2)no1 | -0.378% [at 23.6 µM] | –
COc1nc(N)nc2c1ncn2[C@@H]1O[C@H](CO)[C@@H](O)[C@@H]1O | -12.2% [at 23.6 µM] | –
COC(=O)C1=C(C)NC(C)=C(C(=O)OC)C1c1ccccc1[N+](=O)[O-] | – | inactive
CCCCNC(=O)NCCCC | 0.868% | –
COCCCOCCCOC | 0.181% | –
C=C[Si](OC(=C)C)(OC(=C)C)OC(=C)C | -1.59% | –
CO[Si](CCCOCC1CO1)(OC)OC (stereo not given) | – | inactive
OCCCC1CCCCC1 | 3.85% | –
Nc1cc(=O)[nH]c(N)n1 | 2% [at 23.6 µM] | –
CCC(C)C1CCCCC1=O (stereo not given) | -0.133% | –
C[N+](C)(C)CC(O)CC(=O)[O-] (stereo not given) | 3.57% [at 23.6 µM] | –
COC(C)(C)CCCC(C)CC=O (stereo not given) | 0.792% | –
C/C=C(\C)C#N | 2.55% | –
CC1=CC(C)C(C=O)CC1 (stereo not given) | -5.3% | –
CC(C)(O)C(=O)c1ccccc1 | 4.6% | –
CC(=O)CC(C)(C)C1CCCCC1 | 3.48% | –
CCc1nccnc1CC | 3.49% [at 10.5 µM] | –
O=C1CCCN1C1CCCCC1 | -6.63% | –
CCCCCCOC(=O)CCCCC(=O)OCCCCCC | 3.35% | –

SMILES | activity, negative = inhibition | outcome
CC(C)=CCCC(C)CC(=O)O (stereo not given) | 0.0503% | –
CCCN1CCCC[C@H]1C(=O)Nc1c(C)cccc1C | -1.36% [at 23.6 µM] | –
COc1ccc(CCN(C)CCCC(C#N)(c2cc(OC)c(OC)c(OC)c2)C(C)C)cc1OC (stereo not given) | 2.96% [at 23.6 µM] | –
NC(CSCC(=O)O)C(=O)O (stereo not given) | -4.76% [at 23.6 µM] | –
CC(C)CCCC(C)N (stereo not given) | -0.762% [at 23.6 µM] | –
COc1cc(C(=O)N2CCCCCCC2)cc(OC)c1OC | 0.844% [at 23.6 µM] | –
CCc1ccc(O)c(OC)c1 | -1.99% | –
C=CCS(=O)(=O)O | 3.84% | –
CC(=O)OC/C=C(\C)CC/C=C(\C)CCC=C(C)C | – | inactive
OC[C@]1(O)OC[C@@H](O)[C@H](O)[C@@H]1O | – | inactive
OC1CCCCC1c1ccccc1 (stereo not given) | 2.92% | –
NCCc1cnc[nH]1 | -0.619% [at 23.6 µM] | –
O=C1CCCC(=O)C1 | -7.21% | –
O=C1CCCCCCCCCCCN1 | – | inactive
CCS(=O)(=O)c1ccc(OC)c(C(=O)OC)c1 | 1.63% [at 23.6 µM] | –
C=C(C)CS(=O)(=O)O | -6.39% | –
Cc1c(O)cccc1O | -6.17% | –
CCN(Cc1ccncc1)C(=O)C(CO)c1ccccc1 (stereo not given) | 5.37% [at 23.6 µM] | –
COC(=O)c1ccc(C)cc1C1=NC(C)(C(C)C)C(=O)N1 (stereo not given) | -6.93% | –
CC(C)(c1ccc(O)cc1)c1ccc(O)cc1 | – | inactive
